Data taken from ChEMBL document CHEMBL3988442, “University of Dundee, Small-Polar-MMV Screening Library” (2021).

What was measured:
[1] = target: T1, Aspartate--tRNA(Asp/Asn) ligase (Mycobacterium tuberculosis (strain ATCC 25618 / H37Rv)) (UniProt P9WFW3); assay: Assay for Asp RNA synthetase-1 from Mycobacterium tuberculosis; format: functional; design: scale not given: direction of the effect not stated beside the values; settings: 30 µM; note: in the data most compounds retested in dose-response had high values
T1 sequence (whole entry): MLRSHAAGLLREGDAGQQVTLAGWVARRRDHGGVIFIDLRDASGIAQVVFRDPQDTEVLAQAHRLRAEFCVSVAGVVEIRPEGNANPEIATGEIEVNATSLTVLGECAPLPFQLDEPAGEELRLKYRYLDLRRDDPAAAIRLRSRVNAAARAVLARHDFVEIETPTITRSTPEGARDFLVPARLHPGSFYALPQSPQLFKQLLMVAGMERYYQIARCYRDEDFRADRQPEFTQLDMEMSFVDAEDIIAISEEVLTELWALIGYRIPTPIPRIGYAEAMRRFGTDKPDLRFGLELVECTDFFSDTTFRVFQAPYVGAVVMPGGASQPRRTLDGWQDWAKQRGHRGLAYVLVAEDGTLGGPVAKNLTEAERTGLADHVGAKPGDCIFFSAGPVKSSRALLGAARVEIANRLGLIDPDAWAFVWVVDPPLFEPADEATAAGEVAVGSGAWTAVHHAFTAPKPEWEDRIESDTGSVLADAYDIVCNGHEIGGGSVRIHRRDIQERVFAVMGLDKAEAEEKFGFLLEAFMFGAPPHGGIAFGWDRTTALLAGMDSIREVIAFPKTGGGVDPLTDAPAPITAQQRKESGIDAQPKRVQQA

[2] = target: Shiga toxin 2 (Escherichia coli O157:H7) (UniProt P09385+P09386); assay: E. coli 0.157:H7 Shiga Toxin SOP - stx2 screening assay; format: functional; design: scale not given: direction of the effect not stated beside the values; settings: 30 µM

| SMILES | Percent Effect [1] [%] | Percent Effect [2] [%] |
| --- | --- | --- |
| Cc1nnc(NC(=O)NC2CCOc3ccccc32)s1 (configuration not stated) | 1.16 | -1.42 |
| Cc1cccc(CN2CCC3(CCN(c4ccccn4)C3)C2=O)c1 (configuration not stated) | 0.319 | -2.5 |
| COCc1nc(CNC2CCSCC2)no1 | -4 | 9.42 |
| CC(C)COCC(NC(=O)c1cc[nH]n1)c1ccco1 (configuration not stated) | 7.45 | 9.69 |
| CN(C)C(=O)NC1COC2(CCN(Cc3ccccc3)CC2)C1 (configuration not stated) | -3.84 | -5.12 |
| Cc1nnc(N2CCC(CN(C)C(C)C)CC2)c(C#N)c1C | -0.173 | -25 |
| C[C@@H]1CN(C(=O)c2ccc(C#N)nc2)C[C@@]1(O)C1CC1 | 0.0335 | -1.27 |
| COCc1nc(C(=O)NS(=O)(=O)c2ccc(C)s2)cs1 | 0.678 | -34.1 |
| CC(NC(N)=O)C(=O)N1CCCN(Cc2nccn2C(C)C)CC1 (configuration not stated) | 0.509 | 8.58 |
| O=C(C1SCCc2sccc21)N1CCC(O)CC1 (configuration not stated) | 5.25 | -25.1 |
| CCNc1cc2c(nn1)CCN(C(=O)c1ccc3cc[nH]c3c1)C2 | 2.23 | -3.04 |
| OC(COc1ccc(F)cc1)CN1CCC(Cn2cccn2)CC1 (configuration not stated) | 1.46 | -35.3 |
| c1ccc2sc(CN3CCOC(Cn4cncn4)C3)nc2c1 (configuration not stated) | -5.32 | 14 |
| COc1ccc(-n2ccc(C(=O)NCCN3CCCCC3C)n2)cc1 (configuration not stated) | 4.6 | -18.1 |
| CC(=O)N1CCC(c2cc(C(F)(F)F)n3ccnc3n2)CC1 | 6.9 | -9.96 |
| COc1cccc(CN2CCC(c3cc(O)nc(C)n3)C2)c1 (configuration not stated) | -3.62 | -14.1 |
| O=C(CSc1ccccc1Cl)NS(=O)(=O)c1ccc2c(c1)OCCO2 | -8.39 | -0.0514 |
| CNc1snc(C)c1C(=O)N1CCCC(n2ccnc2C(C)C)C1 (configuration not stated) | 1.51 | 3.71 |
| COc1c(CNC2CCCOc3ccccc32)c(C)nn1C (configuration not stated) | -2.86 | -2.26 |
| Cc1ccc(OC2(C(=O)O)CCN(C(=O)c3ccc(F)cc3)CC2)cn1 | -4.69 | 10.4 |
| Cc1nc([C@@H]2C[C@@H]3CCN(C(=O)c4ccnnc4)C[C@H]3O2)sc1C | 4.24 | -9.81 |
| CC1(C)Cc2ccccc2-c2nc(NCCO)[nH]c(=O)c21 | 3.08 | 0.00332 |
| CSc1nccn1-c1cccc(C(=O)NCCCN2CCOCC2)c1 | -1.07 | 27.6 |
| CCS(=O)(=O)N1CCC2(CCCN(Cc3cc(OC)ccc3F)C2)C1 (configuration not stated) | 0.836 | -3.7 |
| CC(=O)N1CCN(c2cc(C3CN(C)CCO3)nc(C)n2)CC1 (configuration not stated) | 0.67 | -24.3 |
| Cc1nc(C2CCCN2C(=O)c2cc3c(s2)CCCC3)no1 (configuration not stated) | -1.23 | 23.4 |

| SMILES | Percent Effect [1] [%] | Percent Effect [2] [%] |
| --- | --- | --- |
| Cc1occc1C(=O)Nc1ccnc(OC2CCOC2)c1 (configuration not stated) | -6.74 | 3.41 |
| CC(C)c1nc(CN(C)CC2CCN(CCO)CC2)no1 | 3.25 | -7.83 |
| O=C(c1cscn1)N1C[C@@H]2C[C@@H](c3nnc(C4CC4)o3)O[C@@H]2C1 | 1.21 | -37.8 |
| CC(=O)Nc1nc(C(=O)NCc2ccc(N3CCCCCC3)nc2)cs1 | 6.56 | -131 |
| Cc1ccc(-c2nc(CN3CCN(S(=O)(=O)N(C)C)CC3)cs2)o1 | 2.34 | -12.2 |
| CC(c1ccc(Cl)cc1)N1CCN(CCS(C)(=O)=O)CC1 (configuration not stated) | -1.84 | 1.09 |
| Cn1ncc2c1NC(=O)CC2c1ccccc1Cl (configuration not stated) | 1.14 | 6 |
| N#Cc1cn(C2CC2)c(=O)n(CC(O)c2ccc(OC(F)F)cc2)c1=O (configuration not stated) | 1.23 | 14 |
| O=C1[C@H]2CN(c3ncccn3)C[C@H]2CN1Cc1ccncc1 | 0.211 | -21.9 |
| O=S(=O)(CCCN1CCCC1Cn1cncn1)c1ccccc1 (configuration not stated) | -1.76 | -32.7 |
| CC(C)n1c(C2CCCN(Cc3ccnn3C)C2)nc2ccccc21 (configuration not stated) | -2.04 | 1.29 |
| NC(=O)CSCCC(=O)N1CCCC1c1ccsc1 (configuration not stated) | -7.94 | 6.46 |
| CCOc1ccc(N2CCCN=C2NC(=O)c2ccccc2C)cc1 | 4.31 | -57.5 |
| CCc1nc(CN(C(C)=O)C2CCN(CCc3cnn(C)c3)C2)no1 (configuration not stated) | -5.05 | -15.6 |
| c1cnc(OCc2nnc3n2CCN(CC2CC2)C3)nc1 | 1.75 | 4.75 |
| CSC(C)C(=O)NCCCc1cc(N)n(-c2ccccc2)n1 (configuration not stated) | -3.65 | -1.83 |
| CNC(=O)c1ccc(OC2CCN(S(C)(=O)=O)CC2)c(Cl)c1 | -0.864 | -64.7 |
| CC(c1nc(C2CC2)no1)N1CCN(Cc2cccc(C#N)c2)CC1 (configuration not stated) | -3.08 | 9.24 |
| O=C(COCC1CC1)N1CCCC(n2ccnc2)C1 (configuration not stated) | 0.946 | -26.2 |
| CCOC(=O)CNC(=O)N1CCN(c2ncccn2)CC1 | 4.73 | -21.7 |
| Cc1nc(C2CCCN(C(=O)c3ccc(Cn4cccn4)o3)C2)no1 (configuration not stated) | -5.64 | 12.3 |
| CCc1nc(CN2CCCN(c3nc4ccccc4o3)CC2)no1 | 5.41 | -69.6 |
| Cc1noc(C)c1CN1CC[C@H]2OCC[C@@H](C(=O)N3CCCO3)[C@@H]2C1 | -1.14 | -15.4 |
| CC1(C(=O)N2CCOCC2)CN(Cc2ccccc2F)CCO1 (configuration not stated) | -0.309 | 1.31 |
| NC(=O)c1ccc(NC(=O)CCN2CCCC(N3CCCC3)C2)cc1 (configuration not stated) | -4.91 | 24.7 |
